Results reported in PubChem BioAssay (NCATS).
Records with an inconclusive call do not appear. Unmarked numbers belong to inactive results. Calls follow the shape of the dose curve; as a rule, active = well fitted cell-killing curve with a large enough effect; inconclusive = small, poorly fitted or top-dose-only effect, or effect the other way; inactive = flat fitted curve, though single readings scatter. Where a SMILES comes first, the peptide text is derived from it.

System: OV90
Assay: Primary qHTS to identify gynecologic anti-cancer compounds using libraries of approved drugs and bioactive compounds (AID 1345084); also: nearly all actives have a fitted effect of over 55% in size
Conditions: Gynecologic cancer cell panel viability, ATPlite luminescence, 48 h; series mostly up to 57.5 µM; activity change, negative = cytotoxicity: at the top concentration
Summary of the method: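 Luminescence from the ATPlite ATP-monitoring reagent indicates viable cell number; lower signal means cytotoxicity. Cells received compound 16 h after seeding and were exposed for 48 h across five concentrations.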
% is scaled to controls: 0 for no effect and ±100 for the full control effect.

| Structure (SMILES) | activity change, negative = cytotoxicity [%] |
| --- | --- |
| CCCCCN(CCCOC)C(=O)C(CCC(=O)O)NC(=O)c1ccc(Cl)c(Cl)c1 (stereo not given) | -3.14 |
| CCCCCCn1c(=O)c2c(ncn2C)n(C)c1=O | 8.36 |
| CCCc1ncc(C(=O)O)s1 | 0.924 |
| C/C(=N/NC(=O)c1ccncc1)C(=O)O | -10.7 |
| COC(=O)/C=C(/C)N | 7.88 |
| NS(=O)(=O)c1cc2c(cc1Cl)CN(C1CCCCC1)C2=O | 7.86 |
| O=C1NC(c2ccccc2)(c2ccccc2)C(=O)N1COP(=O)(O)O | -0.77 |
| CCc1cccc2c(CCO)c[nH]c12 | 20.3 |
| CCCCC(CC)CNC(=O)CC(C)OC(=O)CCC(=O)O (stereo not given) | 5.75 |
| O=C(O)c1ccc(OCCN2CCCCC2)cc1 | 6.79 |
| CCCC(=O)O[C@]1(C(=O)CC)CC[C@H]2[C@@H]3CCC4=CC(=O)CC[C@]4(C)[C@H]3[C@@H](O)C[C@@]21C | -16.4 |
| CC(C)N(CCC(=O)c1ccc2ccccc2c1)Cc1ccccc1 | 2.94 |
| COC(=O)CCCCC(CCSS/C(CCO)=C(\C)N(C=O)Cc1cnc(C)nc1N)SC(C)=O (stereo not given) | -11.5 |
| O=C1CC2(CCCC2)CC(=O)N1 | 4.74 |
| CCCCOCCOC(=O)c1cccnc1 | 2.76 |
| CC(=O)N[C@@H](CO)C(=O)N[C@@H](CC(=O)O)C(=O)N[C@@H](CCCCN)C(=O)N1CCC[C@H]1C(=O)O (Ac-SDKP-OH) | 11.2 |
| CC(=O)O[C@@H]1CC2C3CCc4cc(OC(=O)c5ccccc5)ccc4C3CCC2(C)[C@H]1OC(C)=O (stereo not given in full) | 5.41 |
| Cc1ccc2c(Cl)cc(Cl)c(O)c2n1 | -0.645 |
| CC(Oc1c(Cl)cccc1Cl)C1=NCCN1 (stereo not given) | -0.523 |
| N#CC1(c2ccc(F)cc2)CCC(=O)CC1 | -0.734 |
